From PubChem BioAssay (NCI)
Where “and” joins values, the source holds several entries; their conditions need not be identical. Equal entries are not always repeated. The panel holds about 79,000 compounds, 15% with a hit somewhere; the sample as a whole holds those more often. Rule as the data show it: active = growth inhibition above about 70%; inactive = the rest.

Key:
[1] = NCI Yeast Anticancer Drug Screen. Data for the rad50 strain (AID 155);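 also: 0% = growth of vehicle-only cultures of the same strain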; details: S. cerevisiae rad50 strain growth inhibition; at 50.0 µM; hits give high values
Outline: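 DNA repair mutant yeast, compound exposure, growth read-out; inhibition is taken relative to vehicle.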

[2] = NCI Yeast Anticancer Drug Screen. Data for the mec2-1 strain (AID 157); details: S. cerevisiae mec2-1 strain, at 50.0 µM, hits give high values
Outline: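 Cells of the genetically defined mec2-1 yeast strain are incubated with test compound. Inhibition of growth is calculated against vehicle-treated controls.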

[3] = NCI Yeast Anticancer Drug Screen. Data for the sgs1 mgt1 strain (AID 161);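 also: 0% = growth of cultures given vehicle only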; details: S. cerevisiae sgs1 mgt1 strain, at 50.0 µM, hits give high values
Outline: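 Mutant yeast exposed to compound; growth scored against vehicle-only wells.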

[4] = NCI Yeast Anticancer Drug Screen. Data for the cln2 rad14 strain (AID 165);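 also: 0% = growth equal to vehicle treated cultures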; details: S. cerevisiae cln2 rad14 strain, at 50.0 µM, hits give high values
Outline: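 The screen exposed genetically defined yeast (cln2 rad14) to test compounds and scored growth inhibition relative to vehicle-treated controls.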

[5] = NCI Yeast Anticancer Drug Screen. Data for the bub3 strain (AID 167); details: S. cerevisiae bub3 mutant strain, at 50.0 µM, hits give high values
Outline: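 In this screen, a yeast mutant lacking normal mitotic checkpoint function is challenged with compound. Relative growth versus vehicle gives the inhibition value.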

[6] = NCI Yeast Anticancer Drug Screen. Data for the mlh1 rad18 strain (AID 175); details: S. cerevisiae mlh1 rad18 strain growth inhibition; at 50.0 µM; hits give high values
Outline: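 Compound-treated yeast growth, normalised to vehicle controls. Strain bears defined DNA repair mutations.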

Measured: growth inhibition

CCCCCCCCCCCCCCC(O)C1CCC(C(O)CCC(O)CCCCCC(O)CC2=CC(C)OC2=O)O1 (centres undefined)
inactive: [1] -37.2% | [2] -33.1% | [3] -17.6% | [4] 39.8% | [5] -25.4% | [6] 2.7%

NC(Cc1ccccc1)c1ccccc1 (centres undefined) (tested in a mixture with another compound)
inactive: [1] 0.6% | [2] -17.4% | [3] -6.4% | [4] 9.7% | [5] 2.6% | [6] 2.55%

Nc1ccc([As](O)O)c(C(=O)O)c1
inactive: [1] -15.1% | [2] -24.1% | [3] -27.9% | [4] -2.35% | [5] -26.3% | [6] -35.6%

Nc1nc(N)c2n[nH]nc2n1
inactive: [1] -18.5% | [2] -6.45% | [3] -22.1% | [4] -105% | [5] 3.55% | [6] -15.3%

CC(=O)CC(C)=O.[Cl][Sb]1([Cl])[CH2]CC[CH2]1
inactive: [1] -22.4% | [2] -11.8% | [3] -17.1% | [4] -0.75% | [5] 1.25% | [6] 5.55%

O=C(c1ccccc1)C1C(C(=O)c2ccccc2)N1Cc1ccccc1 (centres undefined)
inactive: [1] 5% and 21.4% | [2] 9.9% and 4.5% | [3] 3.8% and -9.95% | [4] 2.8% and -1.2% | [5] 27.2% and 9% | [6] -7.8% and 6.65%

CC(=O)O.CC(=O)O.CC(=O)O.CC(=O)O.[Cu].[Cu]
inactive: [1] 36.9% | [2] 20.2% | [3] 56.5% | [4] -53.6% | [5] 26.9% | [6] 40.8%

COC(=O)c1cccc2cc3cccc[n+]3cc12
inactive: [1] 3.7% | [2] -5.5% | [3] -9.3% | [4] -35.3% | [5] -1.05% | [6] 0.75%

O=P(O)(OCCc1ccccc1)Oc1ccccc1O
inactive: [1] -6.05% | [2] -4.55% | [3] -20.7% | [4] -1.15% | [5] -10.7% | [6] 13.6%

C[N+]1(CCCl)CCc2cc([N+](=O)[O-])ccc2C1 (centres undefined)
inactive: [1] -25.1% | [2] -84.7% | [3] -24.9% | [4] -16.1% | [5] -12.6% | [6] -9.8%

CN1C2C=CC1c1c(C3=NC(C)(C)CO3)cccc12 (centres undefined)
inactive: [1] -8.15% | [2] -8.05% | [3] -7.95% | [4] -36% | [5] 6.85% | [6] 2.6%

CC(C)=CC1C(C(=O)OCc2ccc(Cl)c(Cl)c2)C1(C)C (centres undefined)
inactive: [1] 4.25% | [2] -2.5% | [3] 8.9% | [4] 16.9% | [5] 8.9% | [6] 5.25%

N#CC(c1ccccc1)N1CCCN(C(C#N)c2ccccc2)C1c1ccc(N(CCCl)CCCl)cc1 (centres undefined)
inactive: [1] 11.1% | [2] -1.5% | [3] 2.25% | [4] -17.3% | [5] -0.9% | [6] 9.65%

CCCC(Br)C(=O)OCC (centres undefined)
inactive: [1] 13.6% | [2] 4.35% | [3] -8.1% | [4] 0.15% | [5] 0.25% | [6] 9.1%

CCC1(C(C)C)C(=O)NC(=S)N(C)C1=O (centres undefined)
inactive: [1] 29.6% | [2] -5.45% | [3] 2.9% | [4] 2.85% | [5] 0.95% | [6] 12.8%

CCOP(=O)(CC)C(Cl)(Cl)Cl (centres undefined)
inactive: [1] 2.4% | [2] -18.5% | [3] -5.95% | [4] -24.1% | [5] 6.05% | [6] -2.2%

CN1CCN(c2nc(N)c(Br)c(Cl)n2)CC1
inactive: [1] -2.85% | [2] 3.65% | [3] -14.8% | [4] -1.85% | [5] 2.95% | [6] -10.2%

COc1cc([N+](=O)[O-])ccc1[As](=O)(O)O
inactive: [1] 0% | [2] -4.1% | [3] 8.95% | [4] -63.5% | [5] 10.7% | [6] -1.05%

CN(C)c1ccc(/C=C/[N+](=O)[O-])cc1
inactive: [1] -3% | [2] -17.4% | [3] 12.4% | [4] -15.7% | [5] 0.6% | [6] -3.25%

N/C(=N\N=C\c1ccccc1O)N[N+](=O)[O-]
inactive: [1] -17.5% | [2] -22.9% | [3] -14.8% | [4] -108% | [5] -19.2% | [6] -5.85%

N#CCCCBr
inactive: [1] -2.7% | [2] -15.8% | [3] 7.2% | [4] -13.8% | [5] -2% | [6] 11.8%

CCN(CC)CC(=O)c1ccccc1
inactive: [1] -24.1% | [2] -8.85% | [3] -21.2% | [4] 9.45% | [5] 3.15% | [6] -45.7%

CC1NC1c1ccccc1 (centres undefined)
inactive: [1] -13.6% | [2] -29.3% | [3] -6.85% | [4] -20.4% | [5] -11.8% | [6] -19.4%

OC(c1ccccc1)C(NC1CCCCC1)c1ccccc1 (centres undefined)
inactive: [1] -4.5% | [2] -18.6% | [3] -0.75% | [4] -24.2% | [5] -6.3% | [6] -56%

CCC(C)C(CC)C(=O)NC(N)=O (centres undefined)
inactive: [1] 4.4% | [2] 4.55% | [3] -11.4% | [4] -1.35% | [5] 8.5% | [6] 0.95%

N#CN1CC(C(=O)N2CCCCC2)C=C2c3cccc4[nH]cc(c34)CC21 (centres undefined)
inactive: [1] 9.5% | [2] -10.8% | [3] 34.5% | [4] 0.05% | [5] 8.95% | [6] 10.9%

O=C(O)C(C(=O)O)P(=S)(S)c1ccccc1 (centres undefined)
inactive: [1] -2.1% | [2] 8.6% | [3] -2.75% | [4] 1.15% | [5] 35.3% | [6] 14.5%

O=C(O)c1cc(I)cc(I)c1I
inactive: [1] -5.55% | [2] -16.1% | [3] -34.5% | [4] -70.2% | [5] 1.25% | [6] 12.7%

NC(=O)C(F)(F)Cl
inactive: [1] 12.8% | [2] 7.1% | [3] -20.4% | [4] 12.3% | [5] -28.8% | [6] -19.2%

Cc1cccc(NC(=O)CCl)c1
inactive: [1] 1.65% | [2] -23.4% | [3] 10.8% | [4] -4.6% | [5] 21.9% | [6] 19.8%

C1CC[N-]CC1.C1CC[N-]CC1.C1CC[N-]CC1.C1CC[N-]CC1.[Cl][Rh][Cl]
inactive: [1] -12.5% | [2] 28.6% | [3] 8.5% | [4] -13.9% | [5] -58% | [6] -18.4%

C1=CC(N2CCOCC2)CC1 (centres undefined)
inactive: [1] -24.2% | [2] 30.2% | [3] 1.75% | [4] -45.5% | [5] -30.4% | [6] 2.25%

Cc1ccc(C(=O)C2C(c3ccccc3)N2Cc2ccccc2)cc1 (centres undefined)
inactive: [1] 13.8% | [2] 7.85% | [3] 35.4% | [4] -10.3% | [5] 30.6% | [6] 14.7%

O=C(O)C(O)(c1ccccc1)C1CCCCC1 (centres undefined)
inactive: [1] 1% and 8.5% | [2] -19.5% and 5.45% | [3] -2.1% and -8.8% | [4] 18.6% and -7.65% | [5] -30.9% and 0.6% | [6] -1.6% and -2.85%

O=[As]c1ccc(C(=O)O)cc1 (centres undefined)
inactive: [1] 11.2% | [2] -8.75% | [3] 0.2% | [4] 19.3% | [5] -7.2% | [6] 23.2%

CCCOC(=O)c1cncn1C(C)c1ccccc1 (centres undefined)
inactive: [1] 4.4% | [2] 18.7% | [3] 37.5% | [4] 10.7% | [5] 35.6% | [6] 31.4%

CCCCCCNC(=O)C(C)Br (centres undefined)
inactive: [1] -7.35% | [2] 4.9% | [3] -0.55% | [4] -12.4% | [5] 9.95% | [6] 1.85%

CCN(CC)C(=S)SC1C(=O)NC(=O)NC1=O
inactive: [1] 23.3% | [2] -15.4% | [3] 20.1% | [4] 20.6% | [5] 1.9% | [6] 16.1%

O=C(O)c1ccc(Cl)c(Cl)c1
inactive: [1] 1.7% | [2] -5.4% | [3] 3.9% | [4] -14.2% | [5] 5.95% | [6] 0.45%

COc1cc2c(c(OC)c1OC)-c1ccc(O)c(=O)cc1[C@@H](NC(C)=O)CC2
inactive: [1] 24% and 43.6% | [2] 1.95% and 34.6% | [3] 54.9% | [4] 35.5% | [5] 62.5% | [6] 22.9% and -13.1%

CCC1(CC(C)O)C(=O)NC(=O)NC1=O (centres undefined)
inactive: [1] 6.9% | [2] -2.45% | [3] -20% | [4] -37.7% | [5] -0.65% | [6] -23.1%

CCOP(=O)(OCC)/C(C#N)=C/c1ccccc1OC
inactive: [1] 40.5% | [2] -1.3% | [3] 0.15% | [4] -4.65% | [5] -14.8% | [6] 27.6%

CC1C/C(=C\N=[N+]=[N-])C(=O)O1 (centres undefined)
inactive: [1] -11.4% | [2] 14.7% | [3] 6% | [4] -4.9% | [5] 12.4% | [6] -0.05%

COc1ccc(/C=C/c2cc(OC)c3c(c2)OCO3)cc1O
inactive: [1] 4.4% | [2] 5.45% | [3] -9.55% | [4] 0.9% | [5] 1.7% | [6] -7.75%
